Pf apPOL inh = Pf-apPOL inhibitors, biochemical, fluorescence; inhibition, % at 10 µM; Recombinant Pf-apPOL, molecular beacon fluorescence, 1.5 h; AID 1794808, 2022; actives 0.25% (n = 210,000)
mHTT-CaM PPI inh = mutant huntingtin-calmodulin interaction inhibitors – biochemical, AlphaScreen, primary screen; AID 1671202, 2021; AlphaScreen His-mHTT/GST-CaM binding, luminescence; inhibition, % at 15 µM; actives 3.6% (n = 190,000)
Large screens that a line does not name were inactive. Most compounds without a hit are left out; they make up all but 3.5% or so of the library. No stated cut-off is given here; in the data, active means inhibition above about 50%; inactive means the rest.

CC(C)(C)n1nc2c(c1NC(=O)COc1ccc(Cl)cc1)CSC2	mHTT-CaM PPI inh 57
CCC(=O)N1CCCn2nc(-c3cccnc3)cc2C1	none
Cc1cc(C)c(S(=O)(=O)N2CCCC(C)(C(=O)NCc3ccccc3)C2)c(C)c1 (centres undefined)	mHTT-CaM PPI inh 59
CCCC(C)C(=O)Nc1ccc(Br)cc1 (centres undefined)	none
O=C(O)C1CSC(c2ccc([N+](=O)[O-])s2)N1 (centres undefined)	mHTT-CaM PPI inh 56.0
CC(=O)Nc1ccc(S(=O)(=O)Nc2ccc3c(c2)OC(C)(C)O3)cc1	none
Cc1ccc(C2=NC3(CCN(CC(=O)NCc4ccc(F)cc4)CC3)NC2=O)cc1	none
CC(C)N1CCN(C(=O)c2cc3cn(C(C)C)cc3s2)CC1	none
O=C(c1cccc(Cl)c1)N1CCCN(C2CCN(Cc3ccc(F)cc3)C2=O)CC1 (centres undefined)	none
Cc1ccc(N2CC(C(=O)NCc3ccccn3)CC2=O)cc1 (centres undefined)	mHTT-CaM PPI inh 100
Cc1ccc(-c2ccc(CN3C(C)C(=O)N(Cc4cn(Cc5ccco5)nn4)CCS3(=O)=O)cc2)cc1 (centres undefined)	none
CCCCCCCCOc1ccc(-c2ccc(Br)cc2)cc1	none (no result: mHTT-CaM PPI inh)
OC(C#Cc1ccccc1)c1ccco1 (centres undefined)	Pf apPOL inh 70, mHTT-CaM PPI inh 100
O=C(Nc1ccc(F)cc1)C1(S(=O)(=O)c2ccc(Cl)cc2)CC1	none
CC(=O)Nc1ccc(NC(=O)C(=O)NCCN2CCN(c3ccc(Cl)cc3)CC2)cc1	none
CCC/C=C/c1ccc(CN2C(C)C(=O)N(Cc3cn(Cc4ccco4)nn3)CCS2(=O)=O)cc1 (centres undefined)	none
Cc1cc(C)c([N+](=O)[O-])c(C)c1C1C(C#N)=C(N)SC(N)=C1C#N	mHTT-CaM PPI inh 65
COc1cccc(CC(=O)N2CCC3(CC2)NC(=O)N(Cc2ccc(Cl)cc2)C3=O)c1	none
O=C1C(=Cc2ccc(Sc3ccccc3)o2)C(=O)c2ccccc21	none
Cc1ccccc1-n1nc2c(c1NC(=O)C1CCCCC1)CSC2	mHTT-CaM PPI inh 52
COc1cnn(C2CCCCC2)c(=O)c1Cl	none
CCC1CN(C(=O)Nc2cccc(SC)c2)c2cc(C)ccc2O1 (centres undefined)	none
O=C1c2[nH]nc(-c3ccccc3)c2C(c2ccccc2)N1c1ccccc1 (centres undefined)	none
COc1cc(C(=O)N2CCC3(CC2)NC(=O)c2ccc(F)cc2N3C)cc(OC)c1OC	none
Cc1noc(C)c1S(=O)(=O)N1CCC(CC(=O)N2CCCCC2)CC1	none
O=C(CSc1ccc(F)cc1)Nc1cc(-c2ccco2)nn1CCO	mHTT-CaM PPI inh 69
O=C(CSC1CCCC1)NCCn1nc(-c2ccco2)ccc1=O	none
O=[N+]([O-])c1ccccc1CNc1ccc(F)c(F)c1	none
Cc1ccc(N2NC(=O)/C(=C\c3ccc(Br)cc3)C2=O)cc1C	none
CC(C)C(=O)NCc1csc(C2CCCN(C(=O)c3cccs3)C2)n1 (centres undefined)	none
CC1CCCCN1CC(O)COCC12CC3CC(CC(C3)C1)C2 (centres undefined)	none
C[C@H]1[C@@H](c2ccccc2)Oc2c(Cl)cccc2S(=O)(=O)N1Cc1cccc(Cl)c1	mHTT-CaM PPI inh 59.3
CCOC(=O)Cc1csc(NC(=O)c2ncccn2)n1	mHTT-CaM PPI inh 84
CCN1c2cc(C)ccc2-n2cccc2C12CCN(C(=O)Nc1ccc(F)cc1F)CC2	mHTT-CaM PPI inh 52
Cc1ccc2ccc3ccc(C)nc3c2n1	none (no result: Pf apPOL inh)
COc1ccc(CNC(=O)CCc2nc(-c3cccs3)no2)c(OC)c1	none
COc1ccccc1NC(=O)N1CCc2c(c3cc(F)ccc3n2C)C1	mHTT-CaM PPI inh 82
CC1C(=O)N(c2ccc(F)cc2)CCN1C(=O)Cc1ccccc1 (centres undefined)	none
O=C1Nc2ccccc2C1=Nc1ccc(C(=O)O)cc1	none
COc1ccc(N2C(=O)c3cccc([N+](=O)[O-])c3C2=O)c([N+](=O)[O-])c1	none
O=C(COc1ccc(F)c(F)c1)N1CCC(Nc2cccnc2)C1 (centres undefined)	none
COCCN1C(=O)c2ccccc2C(C(=O)O)C1c1cn(C)c2ccccc12 (centres undefined)	none
COc1cccc(C(=O)NCCCc2ccc(N(C)C)cc2)c1OC	none
CC1CCCN(S(=O)(=O)c2ccc(Cl)cc2)C1 (centres undefined)	none
CC1CCN(CCNc2ccc(-c3nc(-c4ccc(F)cc4)no3)cn2)CC1	mHTT-CaM PPI inh 51
CCOc1ccc(NC(=O)c2ccc3c(c2)OCO3)c([N+](=O)[O-])c1	none
Cc1ccc(F)c(N2CCN(C(=O)c3ccc(Cl)cc3Cl)C(C)C2=O)c1 (centres undefined)	none
CC1(C)C(=O)OC(c2ccccc2F)C2(CCCCC2)C1=O (centres undefined)	none
Nc1ncnc(Sc2nc3ccccc3o2)c1[N+](=O)[O-]	mHTT-CaM PPI inh 75.0
O=[N+]([O-])c1cccc(S(=O)(=O)C=C(Cl)Cl)c1	mHTT-CaM PPI inh 63 (no result: Pf apPOL inh)
CCc1nnc(NC(=O)CCc2ccccc2)s1	none
COc1ccccc1NC(=O)c1cc2c(n1C)CCN(Cc1ccc(F)cc1)C2	mHTT-CaM PPI inh 63

Screens deposited in PubChem by University of Kansas High Throughput Screening Laboratory.
